# Measurements from the supplement of paper PMC12067093, “Discovery and optimisation of a covalent ligand for TRIM25 and its application to targeted protein ubiquitination” (Chemical Science, 2025).
# Of roughly 21,000 targets only a part is listed; those with the largest changes were picked by preference.
# Target: PKN2_Q16513_118_LQELNAHIVVSDPEDITDCPR (UniProt Q16513)
# Test: probe-labelled cysteine peptide fold change vs DMSO (competition) (log2 fold change); higher = less target engagement (more negative = stronger competition)
# Conditions: THP-1, incubation time: 4 h
# 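Further: competitive profiling in live THP-1 cells: cysteine peptides tagged with an iodoacetamide desthiobiotin (IA-DTB) probe, intensity after compound treatment relative to DMSO-treated cells.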
# UniProt Q16513, sequence (Q16513 whole entry, looked up): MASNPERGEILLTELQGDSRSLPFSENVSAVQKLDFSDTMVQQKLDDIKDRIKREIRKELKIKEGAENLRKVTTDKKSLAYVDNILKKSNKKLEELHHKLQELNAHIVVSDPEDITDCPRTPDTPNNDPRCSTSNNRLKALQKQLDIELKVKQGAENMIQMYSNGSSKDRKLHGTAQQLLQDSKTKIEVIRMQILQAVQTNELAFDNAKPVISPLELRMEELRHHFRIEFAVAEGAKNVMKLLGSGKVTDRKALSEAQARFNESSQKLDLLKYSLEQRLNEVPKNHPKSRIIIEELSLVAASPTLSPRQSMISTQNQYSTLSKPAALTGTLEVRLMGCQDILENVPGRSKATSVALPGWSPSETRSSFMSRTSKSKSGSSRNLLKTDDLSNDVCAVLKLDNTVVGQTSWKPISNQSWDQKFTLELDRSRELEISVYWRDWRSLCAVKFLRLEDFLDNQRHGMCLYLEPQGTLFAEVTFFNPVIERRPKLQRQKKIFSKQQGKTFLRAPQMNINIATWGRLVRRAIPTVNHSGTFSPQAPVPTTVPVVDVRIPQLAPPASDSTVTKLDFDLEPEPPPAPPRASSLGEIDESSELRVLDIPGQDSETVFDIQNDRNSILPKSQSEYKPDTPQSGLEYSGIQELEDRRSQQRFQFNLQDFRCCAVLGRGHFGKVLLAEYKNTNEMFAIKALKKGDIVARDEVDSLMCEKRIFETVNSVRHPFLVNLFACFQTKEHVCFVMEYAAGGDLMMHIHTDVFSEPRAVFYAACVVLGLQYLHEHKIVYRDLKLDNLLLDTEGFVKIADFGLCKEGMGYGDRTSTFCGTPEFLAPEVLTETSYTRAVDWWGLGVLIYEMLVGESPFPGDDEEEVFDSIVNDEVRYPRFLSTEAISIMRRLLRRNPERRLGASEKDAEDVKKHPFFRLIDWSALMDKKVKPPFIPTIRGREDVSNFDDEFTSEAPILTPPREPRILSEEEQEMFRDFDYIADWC
structure (smiles),measurement,setting,value
Cc1cc(C(=O)N2CCCN(C(=O)CCl)CC2)ccc1-c1ccccc1 [compound 10],probe-labelled cysteine peptide fold change,10 µM,-0.00661
same,probe-labelled cysteine peptide fold change,50 µM,0.269
